Experimental data from PubChem BioAssay.

Molecular target: Alpha-2C adrenergic receptor (Homo sapiens) (UniProt P18825)
Test: compounds altering alpha2C-coupled GIRK flux – cell-based, HEK293 alpha2C/GIRK1/2, thallium flux, primary screen (AID 624);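 further: slope of fluorescence ratio to pre-addition baseline per second over 15 to 24 s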
Conditions: thallium flux BTC fluorescence, at 10 µM, actives lie on both sides

Chain of Alpha-2C adrenergic receptor (Homo sapiens) (P18825 whole entry, looked up): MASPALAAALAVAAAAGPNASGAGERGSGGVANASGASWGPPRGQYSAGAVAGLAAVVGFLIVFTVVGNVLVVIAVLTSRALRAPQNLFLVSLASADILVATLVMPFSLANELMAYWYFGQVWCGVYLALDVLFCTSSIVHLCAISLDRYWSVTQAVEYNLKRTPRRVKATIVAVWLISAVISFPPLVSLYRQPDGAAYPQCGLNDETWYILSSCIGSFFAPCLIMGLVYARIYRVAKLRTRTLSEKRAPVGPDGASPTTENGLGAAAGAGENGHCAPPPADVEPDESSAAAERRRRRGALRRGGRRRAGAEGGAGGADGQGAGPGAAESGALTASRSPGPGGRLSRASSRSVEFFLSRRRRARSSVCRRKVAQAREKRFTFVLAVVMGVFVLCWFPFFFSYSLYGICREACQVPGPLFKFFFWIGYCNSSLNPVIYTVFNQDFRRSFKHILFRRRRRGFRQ

slope, inactive:
CCOCCCNC(=O)CS(=O)(=O)Cc1nc(-c2cccc(OC)c2)oc1C 0.00578, Cc1ccc(Br)cc1S(=O)(=O)N1CCN(c2ccccc2)CC1 0.0036, Cn1c(=O)c(=O)n(C)c2cc(S(=O)(=O)N3CCN(c4cccc(C(F)(F)F)c4)CC3)ccc21 0.00616, Cc1cccc(N2CCN(C(=O)C3CCCN(S(=O)(=O)c4c(C)noc4C)C3)CC2)c1C (stereo not given) 0.00588, COc1ccc(-n2c(SCC(=O)N3CCCCC3C)nnc2-c2cccnc2)cc1 (stereo not given) 0.00523, NCc1cccc(-n2cccn2)c1 0.00555, COC(=O)CSC1=C(C#N)C(c2ccccc2)CC(=O)N1 (stereo not given) 0.00515, Oc1ccc(N2CCN(C(c3ccncc3)c3nnnn3C3CCCC3)CC2)cc1 (stereo not given) 0.00598, CCc1nc2scc(-c3ccccc3)c2c(=O)n1N 0.00592, CN(Cc1cccs1)C(=O)CCc1ccc(S(=O)(=O)N2CCOCC2)cc1 0.00394, CC1=C(C(N)=O)C(c2ccccn2)n2nc(SCc3ccccc3)nc2N1 (stereo not given) 0.0057, CCOc1ccc(NC(=O)c2ccccc2O)cc1 0.00439, O=S(=O)(c1ccc2ccccc2c1)N1CCCCC1 0.00701, N#CC1=C(N)OC(c2ccccc2)=C(C#N)C1c1ccc2c(c1)OCO2 (stereo not given) 0.00651, Cc1cc(C)c2c(=O)n(CC(=O)NCCCN3CCOCC3)sc2n1 0.00687, COC(=O)CNC(=O)COC(=O)c1cc(Cl)cc(Cl)c1N 0.0054, CCOc1ccc(NCc2nnc(SCC(=O)Nc3cc(C)on3)n2-c2ccccc2OC)cc1 0.00835, CCN(CC)CCNC(=O)c1ccc(CS(=O)(=O)c2ccc(Br)cc2)o1 0.00568, CCCn1c(=NC(C)=O)c(C#N)cc2c(=O)n3cccc(C)c3nc21 0.0086, CCn1c(=O)c(C(=O)Nc2cccnc2)c(O)c2ccccc21 0.00569, Cc1cccc(C2CC(c3ccccc3)Nc3nc(N)nn32)c1 (stereo not given) 0.00697, CCOC(=O)CN1CC23C=CC(O2)C(C(=O)Nc2ccc(C(C)=O)cc2)C3C1=O (stereo not given) 0.00637, COc1ccccc1CNC(=O)C1CCCN(S(=O)(=O)c2cccc3cccnc23)C1 (stereo not given) 0.00706, COc1ccc(C2=NO[C@@H]3C(=O)N(c4ccc5c(c4)OCCO5)C(=O)[C@H]23)cc1OC 0.0052, CCOC(=O)c1ccccc1NC(=O)CSc1nnc(COc2ccccc2C)n1C 0.00577, COC(=O)c1sc(N2C(=O)C(O)=C(C(=O)c3ccc(C)o3)C2c2ccc(F)cc2)nc1C (stereo not given) 0.0054, CCN(CCNC(=O)CS(=O)(=O)Cc1nc(-c2cccc(OC)c2)oc1C)c1ccccc1 0.00529, CN(CCNS(=O)(=O)c1ccc2c(c1)oc(=O)n2C)Cc1ccccc1 0.0075, CC1CCN(c2nc3c(c(=O)[nH]c(=O)n3C)n2CCSc2ncccn2)CC1 0.00584, COc1cc2c(C)nc(C)c(C#N)c2cc1OC 0.00598, COc1ccc(N(CC(=O)Nc2ccc(F)c(Cl)c2)S(=O)(=O)c2c(C)noc2C)cc1 0.00672, Cc1nc2ncnn2c(N2CCC(C(=O)NC3CCCC3)CC2)c1Cc1ccccc1 0.00426, CCC(C)(C)NC(=O)C(c1ccco1)N(C(=O)Cn1nnc2ccccc21)c1ccc2c(c1)OCO2 (stereo not given) 0.00407, Fc1cccc(NCc2cn3ccccc3n2)c1 0.00555, COc1ccccc1N1CCN(Cc2nc(N)nc(Nc3ccc(C)c(Cl)c3)n2)CC1 0.00625, COCCCNC(=O)CSc1ccc(Cl)cc1 0.00511, CS(=O)(=O)NCCSCc1c(F)cccc1Cl 0.00448, O=C(NCC1CCCO1)C1CCC(CNS(=O)(=O)c2ccccc2)CC1 (stereo not given) 0.00661, Cc1ccc(C2C(C(=O)c3sc(C)nc3C)=C(O)C(=O)N2CCN(C)C)o1 (stereo not given) 0.00504, O=C(Nc1nc2c(s1)CCCC2)C1COc2ccccc2O1 (stereo not given) 0.00646

System: not listed separately
Test: blockers of RIG-like receptor reporter activation – cell-based, Sendai virus stimulus, luciferase, 10K MLSCN set, TLR/RLR signaling modifier project, primary screen (AID 602276;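 active means inhibition at or above 50% at 10 µM; inactive means inhibition below 50%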;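 further: firefly luciferase from ISG56 promoter only with Renilla not read in this screen; 0% = Sendai virus plus DMSO and 100% = medium plus DMSO without virus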)
Conditions: HEK293 RL24 IRF3 luciferase reporter, at 10 µM, active compounds read high

inhibition, inactive:
CCOCCCNC(=O)CS(=O)(=O)Cc1nc(-c2cccc(OC)c2)oc1C 12.4%, Cc1ccc(Br)cc1S(=O)(=O)N1CCN(c2ccccc2)CC1 5.17%, Cn1c(=O)c(=O)n(C)c2cc(S(=O)(=O)N3CCN(c4cccc(C(F)(F)F)c4)CC3)ccc21 1.46%, Cc1cccc(N2CCN(C(=O)C3CCCN(S(=O)(=O)c4c(C)noc4C)C3)CC2)c1C (stereo not given) 8.68%, COc1ccc(-n2c(SCC(=O)N3CCCCC3C)nnc2-c2cccnc2)cc1 (stereo not given) 6.12%, NCc1cccc(-n2cccn2)c1 -6.32%, COC(=O)CSC1=C(C#N)C(c2ccccc2)CC(=O)N1 (stereo not given) 25.3%, Oc1ccc(N2CCN(C(c3ccncc3)c3nnnn3C3CCCC3)CC2)cc1 (stereo not given) 17%, CCc1nc2scc(-c3ccccc3)c2c(=O)n1N -8.38%, CN(Cc1cccs1)C(=O)CCc1ccc(S(=O)(=O)N2CCOCC2)cc1 -6.32%, CC1=C(C(N)=O)C(c2ccccn2)n2nc(SCc3ccccc3)nc2N1 (stereo not given) -8.46%, CCOc1ccc(NC(=O)c2ccccc2O)cc1 -59.1%, O=S(=O)(c1ccc2ccccc2c1)N1CCCCC1 13.9%, N#CC1=C(N)OC(c2ccccc2)=C(C#N)C1c1ccc2c(c1)OCO2 (stereo not given) -16.2%, Cc1cc(C)c2c(=O)n(CC(=O)NCCCN3CCOCC3)sc2n1 10.4%, COC(=O)CNC(=O)COC(=O)c1cc(Cl)cc(Cl)c1N -8.86%, CCOc1ccc(NCc2nnc(SCC(=O)Nc3cc(C)on3)n2-c2ccccc2OC)cc1 20.4%, CCN(CC)CCNC(=O)c1ccc(CS(=O)(=O)c2ccc(Br)cc2)o1 7.79%, CCCn1c(=NC(C)=O)c(C#N)cc2c(=O)n3cccc(C)c3nc21 -11.4%, CCn1c(=O)c(C(=O)Nc2cccnc2)c(O)c2ccccc21 -1.35%, Cc1cccc(C2CC(c3ccccc3)Nc3nc(N)nn32)c1 (stereo not given) 9.21%, CCOC(=O)CN1CC23C=CC(O2)C(C(=O)Nc2ccc(C(C)=O)cc2)C3C1=O (stereo not given) -3.34%, COc1ccccc1CNC(=O)C1CCCN(S(=O)(=O)c2cccc3cccnc23)C1 (stereo not given) 3.46%, COc1ccc(C2=NO[C@@H]3C(=O)N(c4ccc5c(c4)OCCO5)C(=O)[C@H]23)cc1OC -13.6%, CCOC(=O)c1ccccc1NC(=O)CSc1nnc(COc2ccccc2C)n1C 16.9%, COC(=O)c1sc(N2C(=O)C(O)=C(C(=O)c3ccc(C)o3)C2c2ccc(F)cc2)nc1C (stereo not given) 18.3%, CCN(CCNC(=O)CS(=O)(=O)Cc1nc(-c2cccc(OC)c2)oc1C)c1ccccc1 13.7%, CN(CCNS(=O)(=O)c1ccc2c(c1)oc(=O)n2C)Cc1ccccc1 9.41%, CC1CCN(c2nc3c(c(=O)[nH]c(=O)n3C)n2CCSc2ncccn2)CC1 8.83%, COc1cc2c(C)nc(C)c(C#N)c2cc1OC 2.98%, COc1ccc(N(CC(=O)Nc2ccc(F)c(Cl)c2)S(=O)(=O)c2c(C)noc2C)cc1 16.5%, Cc1nc2ncnn2c(N2CCC(C(=O)NC3CCCC3)CC2)c1Cc1ccccc1 5.2%, CCC(C)(C)NC(=O)C(c1ccco1)N(C(=O)Cn1nnc2ccccc21)c1ccc2c(c1)OCO2 (stereo not given) 14.6%, Fc1cccc(NCc2cn3ccccc3n2)c1 -1.05%, COc1ccccc1N1CCN(Cc2nc(N)nc(Nc3ccc(C)c(Cl)c3)n2)CC1 11.5%, COCCCNC(=O)CSc1ccc(Cl)cc1 1.1%, CS(=O)(=O)NCCSCc1c(F)cccc1Cl 2.63%, O=C(NCC1CCCO1)C1CCC(CNS(=O)(=O)c2ccccc2)CC1 (stereo not given) 7.1%, Cc1ccc(C2C(C(=O)c3sc(C)nc3C)=C(O)C(=O)N2CCN(C)C)o1 (stereo not given) 7.21%, O=C(Nc1nc2c(s1)CCCC2)C1COc2ccccc2O1 (stereo not given) 31%
